In PubChem BioAssay AID2242 (National Center for Advancing Translational Sciences (NCATS), 2010):
The campaign covered roughly 200,000 compounds. About 720 (0.36%) were called active. About 8% were inconclusive and are not listed. Calls come from the whole dose curve; as a rule, active = well fitted activation curve with a large enough effect; inconclusive = small, poorly fitted or top-dose-only effect, or effect the other way, or another doubt; inactive = flat fitted curve, though single readings scatter. This is one part of the list.

What follows are compounds tested against Lysosomal alpha-glucosidase (Homo sapiens) (UniProt P10253) (assay: qHTS Assay for Activators of Human alpha-Glucosidase as a Potential Chaperone Treatment of Pompe Disease). Settings: purified enzyme, 4-MU-alpha-glucoside fluorescence, 20 min; series mostly up to 76.9 µM.
How it was run: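 Compounds titrated up to 77 uM against 4 nM enzyme and 400 uM methylumbelliferyl substrate at room temperature, 20 min, pH 5.0. Basic stop, then 4-methylumbelliferone fluorescence (365/440 nm) normalized to no-enzyme and enzyme controls; Hill-equation AC50.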
Note: nearly all actives have a fitted effect of over 80% in size.
Potency is the fitted concentration of half-maximal effect.

Potency, active:
COc1ccccc1C1CN(c2ccccc2)N=C1c1cccs1 (stereo unspecified) 39.8 µM
O=c1c(-c2nnc(SCc3ccc(Cl)cc3)o2)cccn1Cc1ccccc1 39.8 µM
COc1ccc2cc(/C=N/NC(=O)CN(c3ccccc3)S(=O)(=O)c3ccccc3)c(Cl)nc2c1 35.5 µM
CCOC(=O)c1nc2nc(-c3cccs3)cc(C(F)(F)F)n2n1 14.1 µM
COc1ccc2c(c1)c1ncn(Cc3ccco3)c(=O)c1n2C 35.5 µM
FC(F)(F)c1cc(-c2cccs2)nc2ncnn12 28.2 µM
Cc1cc(=O)oc2c(CN3CCN(C)CC3)c(O)c(Cl)cc12 35.5 µM
Fc1ccccc1N1CC(c2ccccc2)C(c2cccs2)=N1 (stereo unspecified) 35.5 µM
CCCCC1(C)Nc2ccccc2-c2nc3ccccc3n21 (stereo unspecified) 35.5 µM
CN(C)C(=O)COc1ccc2cc(-c3ccccc3)c(=O)oc2c1 35.5 µM
N#Cc1cc2ccccc2nc1N 39.8 µM
CCCCn1c(=O)[nH]c(=O)c2c(C(=O)OCC)cc(-c3cccs3)nc21 35.5 µM
Cc1cccn2c(=O)c3cc(C#N)c(=O)n(CCCN4CCOCC4)c3nc12 35.5 µM
Fc1ccc(N2N=C(c3cccs3)CC2c2ccccc2)cc1 (stereo unspecified) 31.6 µM
Nc1nc2nccc(-c3ccc(Cl)cc3)n2n1 22.4 µM
O=c1oc2cc(Oc3c([N+](=O)[O-])cc(C(F)(F)F)cc3[N+](=O)[O-])ccc2c2c1CCCC2 35.5 µM
Nc1nc2nc(-c3cccs3)cc(C(F)(F)F)n2n1 28.2 µM
CCCC1(C)Nc2ccccc2-c2nc3ccccc3n21 (stereo unspecified) 31.6 µM
O=c1oc2c(CN3CCOCC3)c(O)ccc2c2c1CCC2 25.1 µM
N#Cc1cc2c(=O)n3ccccc3nc2n(CCCN2CCOCC2)c1=O 35.5 µM
CCCn1c(=O)[nH]c(=O)c2c(C(=O)OCC)cc(-c3cccs3)nc21 35.5 µM
CCCOc1ccc2cc(-c3ccccn3)c(=O)oc2c1 39.8 µM
c1ccc2c(c1)NC1(CCCC1)n1c-2nc2ccccc21 31.6 µM
CCCn1c(=O)c2c(C(=O)OCC)cc(-c3ccco3)nc2n(CCC)c1=O 35.5 µM
COCCN1C=C(C(=O)OC)C(c2cc(Br)c(OC)c(OC)c2)C(C(=O)OC)=C1 35.5 µM
COc1ccccc1C1CN(c2ccc(F)cc2F)N=C1c1cccs1 (stereo unspecified) 28.2 µM
CCCCCCc1cc2cc(C(N)=O)c(=N)oc2cc1O 31.6 µM
O=c1[nH]c(=O)n(Cc2ccccc2)c2nc(-c3ccco3)cc(C(F)(F)F)c12 31.6 µM
COc1ccc(-c2cc(=Nc3c(C)n(C)n(-c4ccccc4)c3=O)c3ccccc3o2)cc1 35.5 µM
N#Cc1ccc2c(c1)nc1ccccn12 35.5 µM
C=CCNC(=O)c1c(N)n(-c2cccc(S(N)(=O)=O)c2)c2nc3ccccc3nc12 25.1 µM
O=c1c(-c2nnc(SCc3ccc(Cl)c(Cl)c3)o2)cccn1Cc1ccccc1 35.5 µM
COCCCNC(=O)c1c(N)n(-c2cccc(S(N)(=O)=O)c2)c2nc3ccccc3nc12 35.5 µM
CCCCCCc1cc2cc(S(=O)(=O)c3ccc(F)cc3)c(=O)oc2cc1O 31.6 µM
COc1ccc(-c2cc(C(F)(F)F)n3nc(N)nc3n2)cc1 35.5 µM
CCOC(=O)C1=CN(C)C=C(C(=O)OCC)C1c1ccsc1 31.6 µM
COCCn1c(=O)[nH]c(=O)c2c(C(F)(F)F)cc(-c3cccs3)nc21 28.2 µM
Fc1ccc(C2CC(c3cccs3)=NN2c2ccccc2)cc1 (stereo unspecified) 31.6 µM
Cc1nc2cc3ccccc3cc2c(=O)[nH]1 25.1 µM
Oc1ccc(N=Cc2ccc(-c3cccs3)s2)cc1 31.6 µM
COC(=O)c1nc2nc(-c3cccs3)cc(C(F)(F)F)n2n1 35.5 µM
Cc1cc(=O)oc2c(CN3CC(C)OC(C)C3)c(O)c(Cl)cc12 (stereo unspecified) 10 µM
COc1cccc(C2CN(c3ccc(F)cc3F)N=C2c2cccs2)c1OC (stereo unspecified) 39.8 µM
CCCCCCc1cc2cc(C(=O)NCc3ccccc3)c(=N)oc2cc1O 35.5 µM
COC(=O)C1=CN(C)C=C(C(=O)OC)C1c1ccsc1 35.5 µM
CCOc1ccc(C2C(C(=O)OC)=CN(CCOC)C=C2C(=O)OC)cc1 35.5 µM
Cc1cc(=O)oc2c(CN3CCC(C)CC3)c(O)c(Cl)cc12 35.5 µM
Cc1[nH]nc2c1-c1nc3ccccc3nc1C(C)(C)C2 28.2 µM
CCN1CCN(Cc2c(O)c(Cl)cc3c(C)cc(=O)oc23)CC1 35.5 µM
COc1ccc(-c2cc3ccc(OCc4nn[nH]n4)cc3oc2=O)cc1 35.5 µM
CC(C)c1ccc2oc3nc(N)c(C(=O)O)cc3c(=O)c2c1 35.5 µM
CC1OC(Oc2ccc3ccc(=O)oc3c2-c2c(O)ccc3cc(Oc4ccc5ccc(=O)oc5c4)c(=O)oc23)C(O)C(O)C1O (stereo unspecified) 39.8 µM
O=c1oc2c(CN3CCOCC3)c(O)ccc2c2c1CCCC2 35.5 µM
Nc1nc2nc(-c3ccc(F)cc3)cc(C(F)(F)F)n2n1 25.1 µM
Cc1cc(=O)oc2c(CN3CCCCC3)c(O)c(Cl)cc12 31.6 µM
CN(C)CCNC(=O)c1cc2c(s1)-c1ccccc1OC2 6.31 µM
O=C(NCc1cccs1)c1cc2c(s1)-c1ccccc1OC2 39.8 µM
COC(=O)c1ccc(-c2ncc(-c3cccc4ccccc34)o2)cc1 28.2 µM
Cc1cc(-c2ccc(C(=O)O)s2)cnc1N 28.2 µM
O=C(COC(=O)c1ccccc1Nc1ccccc1)NCc1ccccc1Cl 28.2 µM
CCCCNS(=O)(=O)c1ccc2nc(-c3cccs3)cc(C(=O)NCC(OC)OC)c2c1 25.1 µM
COc1cc2cc(C(N)=O)c(N)nc2cc1OC 35.5 µM
COc1ccccc1N1CCN(C(=O)c2c(-c3ccccc3)noc2C)CC1 35.5 µM
CCNC(=O)/C(C#N)=C/c1c(N2CCOCC2)nc2ccccn2c1=O 28.2 µM
O=c1cc(CN2CCN(S(=O)(=O)c3ccc4c(c3)OCCO4)CC2)c2ccc(O)cc2o1 28.2 µM
O=c1cc(CN2CCN(S(=O)(=O)/C=C/c3ccccc3)CC2)c2ccc(O)cc2o1 35.5 µM
O=c1[nH]c(=O)c2nc(-c3ccc(Cl)cc3)cnc2[nH]1 28.2 µM
CCN1c2ccccc2-c2nc3ccccc3n2C1c1ccccn1 (stereo unspecified) 31.6 µM
c1ccc(CN2c3ccccc3-c3nc4ccccc4n3C2c2ccccn2)cc1 (stereo unspecified) 28.2 µM
COCC(=O)Nc1ccc(-c2cn3cccnc3n2)cc1 35.5 µM
CCOCC(=O)Nc1ccc(-c2cn3cccnc3n2)cc1 35.5 µM
CCOCC(=O)Nc1cc(-c2cn3cccnc3n2)ccc1C 35.5 µM
CC(=O)Nc1ccc(-c2cn3cccnc3n2)cc1 28.2 µM
CCCCCC(=O)Nc1ccc(-c2cn3cccnc3n2)cc1 35.5 µM
Cc1onc(-c2ccccc2Cl)c1C(=O)Nc1ccc(-c2cn3cccnc3n2)cc1 35.5 µM
Cc1onc(-c2ccccc2Cl)c1C(=O)Nc1cccc(-c2nc3ncccn3c2C)c1 35.5 µM
CC(C)(O[C@@H]1O[C@H](CO)[C@@H](O)[C@H](O)[C@H]1O)[C@H]1Cc2cc3ccc(=O)oc3cc2O1 35.5 µM
O=C(Oc1cc2oc(=O)c3c(c2cc1Cl)CCCC3)c1ccco1 10 µM
O=C(Oc1ccc2c3c(c(=O)oc2c1)CCC3)c1ccco1 35.5 µM
O=C(Oc1ccc2c3c(c(=O)oc2c1)CCCC3)c1ccco1 35.5 µM
CC(C)c1cc(NCC2CCCO2)n2c(nc3ccccc32)c1C#N (stereo unspecified) 35.5 µM
CCCc1cc(NCC2CCCO2)n2c(nc3ccccc32)c1C#N (stereo unspecified) 35.5 µM
COc1ccc2cc3cc(C(=O)NCCCN4CCOCC4)oc3nc2c1 35.5 µM
CCN1CCN(CCCNC(=O)c2cc3cc4ccc(OC)cc4nc3o2)CC1 35.5 µM
CCCSc1nc2sc3c(c2c(=O)[nH]1)CCN(Cc1ccccc1)C3 31.6 µM
COC(=O)c1sc2cnccc2c1N 35.5 µM
COC(=O)c1sc2ccccc2c1N 39.8 µM
COC(=O)c1ccncc1N 35.5 µM
Cc1cccc(S(=O)(=O)c2c(N)n(-c3ccccc3)c3nc4ccccc4nc23)c1 35.5 µM
Cc1ccc(S(=O)(=O)c2c(N)n(CC3CCOC3)c3nc4ccccc4nc23)cc1 (stereo unspecified) 35.5 µM
Cc1ccc(S(=O)(=O)c2c(N)n(CCCO)c3nc4ccccc4nc23)cc1 35.5 µM
Cc1ccc(-n2c(N)c(S(=O)(=O)c3ccccc3)c3nc4ccccc4nc32)cc1 25.1 µM
Nc1c(S(=O)(=O)c2ccccc2)c2nc3ccccc3nc2n1C1CC1 28.2 µM
Cc1ccc(S(=O)(=O)c2c(N)n(C)c3nc4ccccc4nc23)cc1 25.1 µM
Nc1c(S(=O)(=O)c2ccccc2)c2nc3ccccc3nc2n1Cc1ccco1 28.2 µM
Nc1c(S(=O)(=O)c2ccccc2)c2nc3ccccc3nc2n1CCN1CCOCC1 39.8 µM
